Results published in PubChem BioAssay.
The source made the active and inactive calls. Unless noted, how the calls were made is not given here.

Columns and labels:
[1] = compounds binding Alexa647 anti-His antibody – biochemical, small-molecule microarray, 635 nm fluorescence, artefact control for SMM control protein annotation, primary screen (AID 1128); settings: higher = more signal;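 further: score merges feature fluorescence with signal-to-noise for each printed compound spot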
[2] = tested on: Human papillomavirus type 1a E7 protein (residues 1-88); test: HPV1a E7 small-molecule binders, primary screen, biochemical, small-molecule microarray, residues 1-88, 635 nm (AID 1129); settings: small-molecule microarray binding, fluorescence 635 nm; higher = more signal
[3] = target: Focal adhesion kinase 1 (Homo sapiens) (UniProt Q05397); test: PTK2 protein binding on printed compound slides – biochemical, small-molecule microarray, 635/667 nm fluorescence, BSA, DTT, primary screen (AID 1130); settings: 635 nm fluorescence, higher = more signal;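 further: composite of spot emission at 667 nm and signal to noise over triplicate slides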
[4] = tested on: Fibrinogen (Alexa647-labelled); test: Alexa647-fibrinogen binding to printed small molecules – biochemical, small-molecule microarray, 635/667 nm fluorescence, artefact control for SMM control-protein annotation, profiling panel (AID 1131); settings: fibrinogen-A647 binding fluorescence, higher = more signal;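 further: z-score merges 667 nm fluorescence with per-spot signal-to-noise over triplicate slides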
[5] = target: Follistatin (Homo sapiens) (UniProt P19883); test: FST protein binding to printed compounds – biochemical, small-molecule microarray, 635/667 nm fluorescence, primary screen (AID 1132); settings: 635 nm fluorescence, higher = more signal
[6] = target: Fibroblast growth factor 2 (Homo sapiens) (UniProt P09038); test: basic fibroblast growth factor binding to printed compounds – biochemical, small-molecule microarray, 635/667 nm fluorescence, primary screen (AID 1133); settings: FGF2, fluorescence 635/667, higher = more signal
[7] = JC-1 mitochondrial potential readout, lung cancer cells – cell-based, A549, JC-1 fluorescence, basal, 24 h, 100 nL, profiling panel (AID 1138); settings: higher = more signal;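 further: A549 lung adenocarcinoma cells under basal conditions with no added stimulus; test concentration not given here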
Lefty1 = Lefty1 protein binding to printed compounds – biochemical, small-molecule microarray, 635/667 nm fluorescence, primary screen (AID 1139); settings: fluorescence 635/667, higher = more signal
[8] = tested on: wheat germ agglutinin (Triticum aestivum), Alexa647-labelled; test: Alexa647-WGA lectin binding to printed small molecules – biochemical, small-molecule microarray, 635/667 nm fluorescence, artefact control for SMM control-protein annotation, profiling panel (AID 1140); settings: WGA-A647 binding, 635 nm fluorescence, higher = more signal;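 further: score merges 667 nm feature emission with signal to noise over triplicate slides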
[9] = target: Luciferin 4-monooxygenase (Photinus pyralis) (UniProt P08659); test: inhibition of purified Photinus pyralis luciferase – biochemical, luminescence, purified enzyme, 2006 set, primary screen (AID 1141); settings: purified firefly luciferase, SteadyGlo luminescence, 30 min; higher = more signal, called active from +8 up or from −8 down;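 further: cell-free assay with purified firefly luciferase at 100 ng per well in PBS; test concentration not given here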
[10] = tested on: Wnt5a (protein binding on small-molecule microarray); test: small molecules binding Wnt5a protein – biophysical, small-molecule microarray, 635/667 nm fluorescence, primary screen (AID 1142); settings: 635 nm fluorescence, higher = more signal;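 further: fluorescence read at 667 nm with signal to noise per printed feature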
[11] = ATP-based viability of Huh7 replicon cells – cell-based, CellTiter-Glo luminescence, basal, 48 h, cytotoxicity control for HCV replication inhibitor project, primary screen (AID 1143); settings: higher = more signal, called active from +8 up or from −8 down;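 further: Huh7 hepatoma cells carrying a hepatitis C replication reporter with no stimulus; test concentration not given here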
[12] = Pseudomonas biofilm growth suppression – PAO1 strain, BacTiter-Glo luminescence, LB-PBS, primary screen (AID 1144); settings: P. aeruginosa PAO1 biofilm, 12 h, higher = more signal
[13] = basal CRE-LacZ reporter activity in PC12 – cell-based, unstimulated, primary screen (AID 1145); settings: no forskolin, luminescence, 4.5 h, higher = more signal, called active from +8 up or from −8 down
[14] = forskolin-driven CRE-LacZ activity in PC12 – cell-based, CRE-LacZ reporter, forskolin-stimulated, primary screen (AID 1146); settings: luminescence, 4.5 h, higher = more signal, called active from +8 up or from −8 down;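 further: PC12 cells with 6xCRE LacZ reporter stimulated by forskolin 10 µM; beta-galactosidase reporter signal reflecting CREB driven transcription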
[15] = target: Streptavidin (Streptomyces avidinii) (UniProt P22629); test: compounds binding control protein streptavidin – biophysical, small-molecule microarray, 635/667 nm fluorescence, artefact control for SMM compound annotation, primary screen (AID 1147); settings: higher = more signal;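 further: signal reflects streptavidin binding to arrayed compounds as a control protein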
[16] = probe aInhba binding on compound microarray – biochemical, small-molecule microarray, 635/667 nm fluorescence, primary screen (AID 1148); settings: higher = more signal;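 further: score merges 667nm spot fluorescence with signal-to-noise for antibody binding to printed compounds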
Torsin-1A (Homo sapiens) [17] = target: Torsin-1A (Homo sapiens) (UniProt O14656); test: TOR1A wild-type binding on microarray – cell lysate, small-molecule microarray, lysate, 635/667 nm, primary screen (AID 1149); settings: COS7 hTOR1A-WT lysate, 635 nm fluorescence, higher = more signal
Torsin-1A (Homo sapiens) [18] = target: Torsin-1A (Homo sapiens) (UniProt O14656); test: torsin A mutant lysate binding on microarrays – cell lysate, small-molecule microarray, COS7 lysate, 635/667 nm fluorescence, primary screen (AID 1150); settings: COS7 hTOR1A mutant lysate, 635 nm fluorescence, higher = more signal;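 further: score pools 667 nm emission and signal to noise measuring lysate protein binding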
[19] = tested on: Sonic hedgehog protein (Shh); test: Sonic hedgehog microarray binding compounds – biochemical, small-molecule microarray, 635/667 nm fluorescence, primary screen (AID 1151); settings: 635 nm fluorescence, higher = more signal;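 further: Shh protein binding to compounds spotted on small-molecule microarray slides; score combines spot fluorescence intensity with signal-to-noise across triplicate slides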

Streptavidin (Streptomyces avidinii), sequence (P22629 whole entry, looked up): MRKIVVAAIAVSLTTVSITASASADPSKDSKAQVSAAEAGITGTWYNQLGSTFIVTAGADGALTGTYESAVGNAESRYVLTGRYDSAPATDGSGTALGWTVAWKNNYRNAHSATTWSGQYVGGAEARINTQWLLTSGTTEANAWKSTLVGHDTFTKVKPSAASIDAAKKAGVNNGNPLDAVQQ
Luciferin 4-monooxygenase (Photinus pyralis), sequence (P08659 whole entry, looked up): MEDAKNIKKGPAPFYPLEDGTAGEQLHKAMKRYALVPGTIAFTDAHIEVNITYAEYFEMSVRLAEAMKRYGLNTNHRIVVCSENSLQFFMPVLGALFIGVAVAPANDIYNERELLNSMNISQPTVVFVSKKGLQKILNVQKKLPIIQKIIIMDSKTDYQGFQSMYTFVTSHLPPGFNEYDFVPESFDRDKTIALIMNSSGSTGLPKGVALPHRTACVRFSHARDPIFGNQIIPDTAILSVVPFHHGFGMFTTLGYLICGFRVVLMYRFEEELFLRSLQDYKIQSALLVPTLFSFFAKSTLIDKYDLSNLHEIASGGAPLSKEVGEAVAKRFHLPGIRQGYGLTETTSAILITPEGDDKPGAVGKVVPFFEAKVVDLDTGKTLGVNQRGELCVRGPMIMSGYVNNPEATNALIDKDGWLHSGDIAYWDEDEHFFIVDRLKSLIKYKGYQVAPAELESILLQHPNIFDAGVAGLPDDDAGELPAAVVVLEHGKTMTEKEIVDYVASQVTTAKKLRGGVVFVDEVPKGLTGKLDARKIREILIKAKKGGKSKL
Torsin-1A (Homo sapiens), sequence (O14656 whole entry, looked up): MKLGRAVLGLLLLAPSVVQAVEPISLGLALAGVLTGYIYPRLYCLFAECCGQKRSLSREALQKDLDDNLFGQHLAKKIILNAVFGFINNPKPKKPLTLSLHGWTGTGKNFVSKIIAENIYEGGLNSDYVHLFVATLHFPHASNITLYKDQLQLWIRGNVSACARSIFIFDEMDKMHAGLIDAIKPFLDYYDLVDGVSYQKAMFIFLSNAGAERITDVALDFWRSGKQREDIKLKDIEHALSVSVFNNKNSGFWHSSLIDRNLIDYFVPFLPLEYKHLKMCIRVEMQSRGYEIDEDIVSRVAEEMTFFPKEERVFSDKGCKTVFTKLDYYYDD
Follistatin (Homo sapiens), sequence (P19883 whole entry, looked up): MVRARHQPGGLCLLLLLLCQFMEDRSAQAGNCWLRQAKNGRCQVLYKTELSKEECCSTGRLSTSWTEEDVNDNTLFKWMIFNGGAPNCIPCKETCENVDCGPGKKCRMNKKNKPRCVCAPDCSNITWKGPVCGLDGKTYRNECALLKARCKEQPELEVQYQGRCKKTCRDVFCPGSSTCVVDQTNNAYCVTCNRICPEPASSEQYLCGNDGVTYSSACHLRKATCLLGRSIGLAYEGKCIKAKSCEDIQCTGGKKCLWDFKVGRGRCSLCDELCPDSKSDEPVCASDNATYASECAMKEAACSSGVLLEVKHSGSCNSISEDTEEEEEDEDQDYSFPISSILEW
Focal adhesion kinase 1 (Homo sapiens), sequence (Q05397 whole entry, looked up): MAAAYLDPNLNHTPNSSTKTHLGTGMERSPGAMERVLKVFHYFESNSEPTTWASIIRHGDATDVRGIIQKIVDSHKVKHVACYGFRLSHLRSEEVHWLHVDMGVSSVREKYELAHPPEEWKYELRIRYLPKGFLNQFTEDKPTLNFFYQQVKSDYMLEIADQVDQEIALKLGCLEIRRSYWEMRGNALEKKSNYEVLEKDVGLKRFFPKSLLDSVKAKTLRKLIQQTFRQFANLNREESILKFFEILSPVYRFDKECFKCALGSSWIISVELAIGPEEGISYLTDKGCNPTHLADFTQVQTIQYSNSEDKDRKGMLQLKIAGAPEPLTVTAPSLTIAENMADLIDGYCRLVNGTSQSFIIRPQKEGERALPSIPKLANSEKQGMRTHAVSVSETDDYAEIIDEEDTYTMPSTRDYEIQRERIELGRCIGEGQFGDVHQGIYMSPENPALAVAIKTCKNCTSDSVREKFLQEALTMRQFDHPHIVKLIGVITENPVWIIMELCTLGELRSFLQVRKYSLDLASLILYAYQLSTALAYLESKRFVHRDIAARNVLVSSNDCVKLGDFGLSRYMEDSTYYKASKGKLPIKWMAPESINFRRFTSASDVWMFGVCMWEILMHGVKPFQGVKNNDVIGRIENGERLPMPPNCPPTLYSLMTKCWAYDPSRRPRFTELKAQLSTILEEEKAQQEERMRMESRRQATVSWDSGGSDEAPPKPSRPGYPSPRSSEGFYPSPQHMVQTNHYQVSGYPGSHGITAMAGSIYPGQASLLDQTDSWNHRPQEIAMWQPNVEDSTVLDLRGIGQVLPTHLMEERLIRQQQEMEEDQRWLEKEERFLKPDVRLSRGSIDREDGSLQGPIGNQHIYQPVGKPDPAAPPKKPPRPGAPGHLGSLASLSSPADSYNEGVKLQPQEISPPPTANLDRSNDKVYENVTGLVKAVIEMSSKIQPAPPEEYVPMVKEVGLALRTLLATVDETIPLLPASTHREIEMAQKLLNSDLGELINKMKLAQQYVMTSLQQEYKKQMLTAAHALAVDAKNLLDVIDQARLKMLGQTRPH
Fibroblast growth factor 2 (Homo sapiens), sequence (P09038 whole entry, looked up): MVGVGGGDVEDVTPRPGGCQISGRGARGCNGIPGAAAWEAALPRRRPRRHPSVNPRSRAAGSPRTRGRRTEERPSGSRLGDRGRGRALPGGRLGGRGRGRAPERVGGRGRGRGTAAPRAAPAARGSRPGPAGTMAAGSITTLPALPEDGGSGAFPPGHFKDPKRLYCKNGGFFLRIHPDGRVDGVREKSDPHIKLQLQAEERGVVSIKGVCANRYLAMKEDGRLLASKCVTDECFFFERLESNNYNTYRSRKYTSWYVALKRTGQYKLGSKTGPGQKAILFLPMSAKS

| Compound | composite z-score [1] | composite z-score [2] | composite z-score [3] | composite z-score [4] | composite z-score [5] | composite z-score [6] | z-score [7] | composite z-score (Lefty1) | composite z-score [8] | z-score [9] | composite z-score [10] | z-score [11] | z-score [12] | z-score [13] | z-score [14] | composite z-score [15] | composite z-score [16] | composite z-score (Torsin-1A (Homo sapiens) [17]) | composite z-score (Torsin-1A (Homo sapiens) [18]) | composite z-score [19] |
| --- | --- | --- | --- | --- | --- | --- | --- | --- | --- | --- | --- | --- | --- | --- | --- | --- | --- | --- | --- | --- |
| CO[C@H]1O[C@H](CO)[C@@H](OC(=O)c2ccc(Br)cc2)[C@@H]2OC(=O)[C@H](Cc3cccc(Br)c3)C/C=C/C[C@@H](Cc3cccc(Br)c3)C(=O)O[C@@H]12 | 1.58 | 1.05 | 0.214 | 0.647 | 1.02 | 0.897 | 1.02 | 0.442 | 0.31 | 0.0021 (inactive) | 0.422 | -1.62 (inactive) | -0.0682 (inactive) | 0.212 (inactive) | 0.122 (inactive) | 0.578 | -0.0695 | -0.103 | 0.442 | 0.707 |
| CC(C)c1ccc(NN2C(C(O)c3cccs3)C=CC3C(=O)N(c4ccccc4)C(=O)C32)cc1 (stereo not given) | 0.548 | 1.24 | 0.814 | 1.03 | 0.963 | -0.737 | -1.13 | 0.0247 | 1.06 | -0.893 (inactive) | 0.119 | -0.506 (inactive) | -0.579 (inactive) | 0.812 (inactive) | 0.311 (inactive) | 1.78 | 0.152 | 0.248 | 0.182 | -0.04 |
| COc1cc2c(cc1OC)CN(C(=O)[C@@H]1[C@H]3C(=O)O[C@H](c4ccccc4)[C@H](c4ccccc4)N3[C@H](c3ccc(OCCO)cc3)[C@@]13C(=O)Nc1ccc(C#CCCO)cc13)CC2 | 1.23 | 1.23 | 0.237 | 0.956 | 1.36 | 0.999 | -1.37 | 1.08 | 1.27 | -0.418 (inactive) | 0.452 | -4.91 (inactive) | -1.07 (inactive) | -0.465 (inactive) | 0.0283 (inactive) | 1.64 | -0.0812 | 0.431 | 0.755 | 1.25 |
| C[N+](C)(C)CCCCCCNC(=O)[C@@H]1C[C@@H]2C(=O)NCC(=O)N2[C@@H]1c1ccc(O)cc1 | 0.946 | 1.05 | -0.0272 | 0.49 | 1.41 | 1.31 | -0.779 | 1.53 | 0.01 | 0.584 (inactive) | 0.0508 | -0.0464 (inactive) | -0.404 (inactive) | -0.532 (inactive) | -0.828 (inactive) | 1.44 | -0.0933 | 0.319 | 0.523 | 2.16 |
| COCC(=C=CC[C@@H](O)c1ccccc1OCCO)C[C@@H](O)c1ccccn1 | -0.415 | 0.845 | 0.287 | -0.853 | 0.968 | 0.466 | -0.00359 | 0.913 | 0.293 | -0.578 (inactive) | 0.088 | -0.202 (inactive) | 1.2 (inactive) | 1.99 (inactive) | -0.465 (inactive) | -0.0795 | 0.0737 | 0.162 | 0.679 | 1.89 |
